About 79,000 compounds went through this panel and 15% of them were active in at least one assay; those are over-represented in the sample as a whole. A number with no mark means an inactive call. Activity calls are given as the source filed them. Rule as the data show it: active = growth inhibition above about 70%; inactive = the rest.

Assay [1] in a line: NCI Yeast Anticancer Drug Screen. Data for the rad50 strain (AID 155).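 Also: 0% = growth of vehicle-only cultures of the same strain.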 The settings on record: S. cerevisiae rad50 strain growth inhibition, stronger effect = higher value. The method in brief: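 Readout: growth inhibition relative to vehicle-treated cultures. Compound exposure was carried out in a genetically defined yeast strain deficient in DNA damage repair.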
Assay [2] is described as follows: NCI Yeast Anticancer Drug Screen. Data for the mec2-1 strain (AID 157). The settings on record: S. cerevisiae mec2-1 strain, stronger effect = higher value. The method in brief: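 mec2-1 yeast strain, carrying an alteration in DNA damage repair or cell cycle control, was exposed to compounds; growth inhibition was measured relative to vehicle-treated controls.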
Assay [3] can be described thus: NCI Yeast Anticancer Drug Screen. Data for the sgs1 mgt1 strain (AID 161).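 Also: 0% = growth of cultures given vehicle only.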 The settings on record: S. cerevisiae sgs1 mgt1 strain, stronger effect = higher value. In short, it runs like this: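 Yeast cells carrying a defined DNA-repair defect were exposed to test compounds. Growth inhibition was measured relative to vehicle-treated controls.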
A short description of assay [4]: NCI Yeast Anticancer Drug Screen. Data for the cln2 rad14 strain (AID 165).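 Also: 0% = growth equal to vehicle treated cultures.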 The settings on record: S. cerevisiae cln2 rad14 strain, stronger effect = higher value. In short, it runs like this: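 Yeast carrying cln2 and rad14 alterations (cell cycle control and DNA damage repair) were exposed to compounds. Growth inhibition was measured against vehicle-treated controls.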

Assay [5] in a line: NCI Yeast Anticancer Drug Screen. Data for the bub3 strain (AID 167). Particulars: S. cerevisiae bub3 mutant strain, stronger effect = higher value. In short, it runs like this: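 Readout: yeast growth inhibition, expressed relative to vehicle-only wells. The test organism is a mutant strain from a panel with lesions in DNA repair or checkpoint genes.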
Assay [6] in a line: NCI Yeast Anticancer Drug Screen. Data for the mlh1 rad18 strain (AID 175). Particulars: S. cerevisiae mlh1 rad18 strain growth inhibition, stronger effect = higher value. In short, it runs like this:
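Growth inhibition of the yeast strain was measured after compound exposure and expressed relative to vehicle-treated controls. The strain carries defined defects in DNA damage repair.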

The mark [7] stands for this setting: at 5.0 µM (retest, dose inferred, filed as 0.5).
Where [8] appears, read: at 50.0 µM (retest, dose inferred, filed as 5.0).

In the case of `ClC1=C(Cl)C2c3ccccc3C1c1ccccc12`, the growth inhibition in assay [1] (setting [7]) is -4%; in assay [1] (setting [8]), 97% (active); in assay [1] (at 50.0 µM), 93.6% (active); in assay [2] (setting [7]), 6%; in assay [2] (setting [8]), 97% (active); in assay [2] (at 50.0 µM), 76.2% (active). Besides, the growth inhibition in assay [3] (setting [7]) was 0%; in assay [3] (setting [8]), 97% (active); in assay [3] (at 50.0 µM), 95.7% (active); in assay [4] (setting [7]), -4%; in assay [4] (setting [8]), 97% (active); in assay [4] (at 50.0 µM) it was 65.2%. In addition, the growth inhibition in assay [5] (setting [7]) is -9%; in assay [5] (setting [8]), 98% (active); in assay [5] (at 50.0 µM) it was 47.9%; in assay [6] (setting [7]) it was -5%; in assay [6] (setting [8]), 97% (active); in assay [6] (at 50.0 µM), 95.7% (active).
With `O=C(O)c1ccc(/C=C2\COc3ccccc3C2=O)cc1`, the growth inhibition in assay [1] (setting [7]) is 5%; in assay [1] (setting [8]) it was 85% (active); in assay [1] (at 50.0 µM) it was 62.6%; in assay [2] (setting [7]), 14%; in assay [2] (setting [8]), 92% (active); in assay [2] (at 50.0 µM) it was 67%. For the same compound, the growth inhibition in assay [3] (setting [7]) was 13%; in assay [3] (setting [8]), 96% (active); in assay [3] (at 50.0 µM), 83.1% (active); in assay [4] (setting [7]), 5%; in assay [4] (setting [8]), 80% (active); in assay [4] (at 50.0 µM), 52.8%. The growth inhibition in assay [5] (setting [7]) is 24%; in assay [5] (setting [8]), 94% (active); in assay [5] (at 50.0 µM) it was 68.2%; in assay [6] (setting [7]) it was 4%; in assay [6] (setting [8]) it was 91% (active); in assay [6] (at 50.0 µM) it was 84.5% (active).
For the compound `C[N+](C)(C)CCC(=O)c1ccco1`, the growth inhibition in assay [1] (setting [7]) was 7%; in assay [1] (setting [8]) it was 99% (active); in assay [1] (at 50.0 µM), 99.5% (active); in assay [2] (setting [7]), 16%; in assay [2] (setting [8]), 100% (active); in assay [2] (at 50.0 µM), 99.7% (active). Besides, the growth inhibition is 10% in assay [3] (setting [7]); 99% (active) in assay [3] (setting [8]); 99.5% (active) in assay [3] (at 50.0 µM); 8% in assay [4] (setting [7]); 99% (active) in assay [4] (setting [8]); 96% (active) in assay [4] (at 50.0 µM). In addition, the growth inhibition was 7% in assay [5] (setting [7]); 99% (active) in assay [5] (setting [8]); 99.7% (active) in assay [5] (at 50.0 µM); 4% in assay [6] (setting [7]); 99% (active) in assay [6] (setting [8]); 99.2% (active) in assay [6] (at 50.0 µM).
`Cc1cc(C(C)(CC(C)C)c2ccc(O)c(C)c2)ccc1O`: the growth inhibition was 99% (active) in assay [1] (setting [7]); 99% (active) in assay [1] (setting [8]); 91.1% (active) in assay [1] (at 50.0 µM); 98% (active) in assay [2] (setting [7]); 99% (active) in assay [2] (setting [8]); 93% (active) in assay [2] (at 50.0 µM). Besides, the growth inhibition in assay [3] (setting [7]) is 97% (active); in assay [3] (setting [8]) it was 98% (active); in assay [3] (at 50.0 µM) it was 93.2% (active); in assay [4] (setting [7]) it was 68%; in assay [4] (setting [8]), 98% (active); in assay [4] (at 50.0 µM), 92.5% (active). Further, the growth inhibition was 98% (active) in assay [5] (setting [7]); 97% (active) in assay [5] (setting [8]); 91.4% (active) in assay [5] (at 50.0 µM); 100% (active) in assay [6] (setting [7]); 100% (active) in assay [6] (setting [8]); 91.3% (active) in assay [6] (at 50.0 µM).
Turning to `O=C1Nc2ccccc2NC(=O)C(=C(c2ccccc2)c2ccccc2)C1=C(c1ccccc1)c1ccccc1`, the growth inhibition is 95% (active) in assay [1] (setting [7]); 96% (active) in assay [1] (setting [8]); 46.9% in assay [1] (at 50.0 µM); 94% (active) in assay [2] (setting [7]); 97% (active) in assay [2] (setting [8]); 97.8% (active) in assay [2] (at 50.0 µM). Moreover, the growth inhibition in assay [3] (setting [7]) was 96% (active); in assay [3] (setting [8]) it was 98% (active); in assay [3] (at 50.0 µM), 53.1%; in assay [4] (setting [7]) it was 92% (active); in assay [4] (setting [8]), 96% (active); in assay [4] (at 50.0 µM), 97.5% (active). In addition, the growth inhibition was 95% (active) in assay [5] (setting [7]); 97% (active) in assay [5] (setting [8]); 98% (active) in assay [5] (at 50.0 µM); 96% (active) in assay [6] (setting [7]); 96% (active) in assay [6] (setting [8]); 43.9% in assay [6] (at 50.0 µM).
As to `C[n+]1c(-c2ccc(/C=N/NC(=O)C(=O)N/N=C/c3ccc(-c4cn5ccccc5[n+]4C)cc3)cc2)cn2ccccc21`, the growth inhibition in assay [1] (setting [7]) is 59%; in assay [1] (setting [8]) it was 95% (active); in assay [1] (at 50.0 µM), 89.8% (active); in assay [2] (setting [7]), 63%; in assay [2] (setting [8]), 97% (active); in assay [2] (at 50.0 µM) it was 92.1% (active). For the same compound, the growth inhibition is 69% in assay [3] (setting [7]); 98% (active) in assay [3] (setting [8]); 88.6% (active) in assay [3] (at 50.0 µM); 28% in assay [4] (setting [7]); 91% (active) in assay [4] (setting [8]); 84.7% (active) in assay [4] (at 50.0 µM). For the same compound, the growth inhibition in assay [5] (setting [7]) is 64%; in assay [5] (setting [8]), 98% (active); in assay [5] (at 50.0 µM), 91% (active); in assay [6] (setting [7]), 70% (active); in assay [6] (setting [8]), 98% (active); in assay [6] (at 50.0 µM), 89.5% (active).
For `CCCCC(CCc1ccccc1)(C(=O)O)c1ccccc1` (configuration not stated), the growth inhibition is 88% (active) in assay [1] (setting [7]); 99% (active) in assay [1] (setting [8]); 99.4% (active) in assay [1] (at 50.0 µM); 87% (active) in assay [2] (setting [7]); 99% (active) in assay [2] (setting [8]); 99.5% (active) in assay [2] (at 50.0 µM). Also, the growth inhibition in assay [3] (setting [7]) was 68%; in assay [3] (setting [8]), 99% (active); in assay [3] (at 50.0 µM), 99.7% (active); in assay [4] (setting [7]), 88% (active); in assay [4] (setting [8]) it was 99% (active); in assay [4] (at 50.0 µM), 99% (active). Moreover, the growth inhibition in assay [5] (setting [7]) is 72% (active); in assay [5] (setting [8]) it was 99% (active); in assay [5] (at 50.0 µM) it was 99.5% (active); in assay [6] (setting [7]), 92% (active); in assay [6] (setting [8]), 99% (active); in assay [6] (at 50.0 µM), 99.4% (active).
As to `O=C(O)Cc1ccccc1CCc1ccccc1Cl`, the growth inhibition in assay [1] (setting [7]) was -26%; in assay [1] (setting [8]) it was 74% (active); in assay [1] (at 50.0 µM), 85.2% (active); in assay [2] (setting [7]), -11%; in assay [2] (setting [8]), 72% (active); in assay [2] (at 50.0 µM) it was 82.5% (active). For the same compound, the growth inhibition in assay [3] (setting [7]) was -19%; in assay [3] (setting [8]), 71% (active); in assay [3] (at 50.0 µM) it was 83.5% (active); in assay [4] (setting [7]) it was -2%; in assay [4] (setting [8]), 74% (active); in assay [4] (at 50.0 µM), 87.1% (active). The growth inhibition is 2% in assay [5] (setting [7]); 83% (active) in assay [5] (setting [8]); 77.1% (active) in assay [5] (at 50.0 µM); -19% in assay [6] (setting [7]); 83% (active) in assay [6] (setting [8]); 81.3% (active) in assay [6] (at 50.0 µM).
For `O=C1c2ccccc2NC(=O)C2C1C(c1ccccc1)CC2(O)c1ccccc1` (configuration not stated), the growth inhibition was 7% in assay [1] (setting [7]); 87% (active) in assay [1] (setting [8]); 62.5% in assay [1] (at 50.0 µM); 7% in assay [2] (setting [7]); 88% (active) in assay [2] (setting [8]); 73.8% (active) in assay [2] (at 50.0 µM). Moreover, the growth inhibition in assay [3] (setting [7]) is 16%; in assay [3] (setting [8]), 70% (active); in assay [3] (at 50.0 µM), 72% (active); in assay [4] (setting [7]) it was -14%; in assay [4] (setting [8]) it was 51%; in assay [4] (at 50.0 µM), 68%. The growth inhibition in assay [5] (setting [7]) was -27%; in assay [5] (setting [8]), 75% (active); in assay [5] (at 50.0 µM), 69.5%; in assay [6] (setting [7]), 21%; in assay [6] (setting [8]), 86% (active); in assay [6] (at 50.0 µM), 32.5%.

These data come from PubChem BioAssay (NCI).
